# This is a sample that favours compounds with a hit; in the whole collection about 1.8% have one here.
# PI5P4K alpha inh: PI5P4K alpha (human) kinase inhibition. PI5P4Kalpha enzyme, ADP-Glo luminescence, 60 min; stronger effect = lower value. max response, %. actives 1.2% (n = 330,000); active = max response of -50% or lower; inconclusive = between -30% and -50%; inactive = -30% or higher; note: value at the top dose of about 77 µM
# Target sequence (P48426 whole entry, looked up): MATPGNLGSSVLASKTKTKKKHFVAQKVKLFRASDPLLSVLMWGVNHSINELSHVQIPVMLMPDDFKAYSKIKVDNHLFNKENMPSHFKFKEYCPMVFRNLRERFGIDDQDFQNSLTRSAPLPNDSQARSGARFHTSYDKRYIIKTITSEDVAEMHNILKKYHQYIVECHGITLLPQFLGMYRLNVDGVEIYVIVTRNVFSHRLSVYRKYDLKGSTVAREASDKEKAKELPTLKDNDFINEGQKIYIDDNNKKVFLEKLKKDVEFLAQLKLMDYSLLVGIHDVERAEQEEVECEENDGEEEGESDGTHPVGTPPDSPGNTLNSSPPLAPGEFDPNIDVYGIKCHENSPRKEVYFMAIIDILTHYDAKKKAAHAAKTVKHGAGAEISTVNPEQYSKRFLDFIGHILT
#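 Compounds were pin-transferred onto PI5P4Kalpha and substrate in HEPES pH 7.4 buffer with EGTA, CHAPS and 5% DMSO. ATP (5 microM final) started the reaction, which ran 60 minutes at room temperature before ADP-Glo detection.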
# Six1-Eya2 blk: blocks human Six1 binding to Eya2. Q15475+O00167. AlphaScreen GST-Six1/His-Eya2 binding, biochemical; stronger effect = lower value. activity change, % (no concentration beside the values). actives 0.56% (n = 360,000)
#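 GST-Six1 + His-Eya2 (5X stock: 250/500 nM); Tris pH 8.0, 300 mM NaCl, 0.05% BSA, 0.02% Tween 20; GSH donor/Ni acceptor beads; 1 h 37 °C dark; AlphaScreen readout.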
# Akt phos inh: inhibitors of Akt phosphorylation; Neuro2A IGF-stimulated pAkt S473 HTRF, 20 min; stronger effect = lower value; activity change, % for hits at 50 µM; actives 0.32% (n = 360,000); AID 651550; in the data active = activity change below about -80%; inconclusive = mostly about -51% to -80%
#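 Single-point screen (50 µM final compound) in Neuro2A cells stimulated 20 min with 6 nM IGF at 37 deg C. After lysis, Ser473-phosphorylated Akt read by HTRF (ex 330 nm, em 615/665 nm) as the 665/615 ratio.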
# CtBP-E1A inh: inhibitors of CtBP/E1A interaction; AID 651724; AlphaScreen GST-E1A/His-CtBP binding, 1536-well; stronger effect = lower value; activity change, % (concentration not given with the values); actives 0.49% (n = 340,000)
#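 Homogeneous bead-based format: GST-tagged E1A captured on glutathione donor beads, His-tagged CtBP on nickel acceptor beads; compounds precede bead addition by 2 h at 37 °C.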
# PI4K2A block: inhibitors of human PI4K2A; Q9BTU6; purified PI4K2A, ADP-Glo luminescence, 1 h; stronger effect = lower value; activity change, negative = inhibition, % at 76.9 µM; actives 0.13% (n = 420,000); AID 1346378; in the data active = activity change below about -50%; inconclusive = mostly about -30% to -49%
#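 ADP-Glo luminescence measured ADP generated by PI4K2A enzyme (4 ug/mL before mixing) with 1.2 mM PI substrate (pre-mix) and 300 microM ATP (pre-mix). Tris pH7.5 buffer with MgCl2, Triton X-100; 1 h reaction at ambient temperature.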
# A number is an active result; . = inactive; ? = inconclusive; / = not tested or not shown. Cut-off read from the data, not from the text of the source, unless noted: active = activity change below about -65%; inconclusive = mostly about -30% to -63%; inactive = weaker than that.
SMILES,PI5P4K alpha inh,Six1-Eya2 blk,Akt phos inh,CtBP-E1A inh,PI4K2A block
CC(C)=CCC12Oc3cc(O)ccc3C1(O)Oc1cc(O)c([C@H]3C=C(C)CC(c4ccc(O)cc4O)[C@H]3C(=O)c3ccc(O)cc3O)c(O)c1C2=O (some centres not stated),-91.5,.,.,.,.
CCSc1nnc(NC(=O)C(CC)(C(F)(F)F)C(F)(F)F)s1,.,.,.,.,.
COc1ccccc1N1CCN(c2ncnc3sc(C(=O)NCC4CCCO4)c(C)c23)CC1 (configuration not stated),.,.,.,.,.
O=C(/C=C/c1ccco1)NC(=S)Nc1cc(-c2nc3ccccc3s2)ccc1Cl,-56,.,.,.,.
CN(C)c1ccc(C(=O)c2ccc(O)cc2O)cc1,.,.,.,.,.
O=C(O)Cn1cc(/C=N/NC(=O)c2cc3cc(Br)ccc3o2)c2ccccc21,-74.8,.,.,.,.
COC(=O)c1sc(N2C(=O)C(O)=C(C(=O)c3ccc(C)o3)C2c2ccc([N+](=O)[O-])cc2)nc1C (configuration not stated),-82.9,.,.,.,.
CCN1c2ccccc2-c2nc(SCC(=O)Nc3c(C)cc(C)cc3C)ncc2S1(=O)=O,/,/,/,/,.
C=CCNc1nc(N)c(C(=O)Nc2cc(C)on2)s1,/,.,.,.,.
COC(=O)/C=C1\SC(=NC(=O)c2ccc(-c3ccccc3)cc2)NC1=O,-63,.,.,.,.
COc1cc(/C=N/NC(=O)CSc2ccccn2)ccc1O,.,.,.,.,.
CC(C)(C)c1ccc(OCCNC(=O)c2ncn[nH]2)cc1,.,-67,.,-66,.
O=C(CC1S/C(=N/N=C2CCCCCC2)NC1=O)Nc1ccccc1F (configuration not stated),.,.,.,.,.
COC(=O)c1oc2ccccc2c1NC(=O)CN1CCCC1,/,.,.,.,.
CN1CCN(c2ccc(C(CC(N)=O)NC(=O)Cc3ccc(Br)cc3)cc2[N+](=O)[O-])CC1 (configuration not stated),.,.,.,.,.
O=Cc1coc2ccc3ccccc3c2c1=O,-86.5,.,.,.,.
Cc1ccnc(NC(=O)c2ccc(Br)s2)c1,.,.,.,/,.
O=C1NC(=S)SC1=Cc1ccccc1C(=O)O,-78,.,/,?,.
COC(=O)c1ccc(NC(=O)CSc2nn3c(=O)c(C)nnc3s2)cc1,.,-67,.,-93,.
Cc1cccc(OCC(=O)NCC(=O)N/N=C/c2c(C)[nH]c3ccccc23)c1,.,.,.,.,.
Cc1ccc(-n2c(=S)[nH]c3sc4c(c3c2=O)CCc2ccccc2-4)cc1,.,.,.,/,.
CC(=O)NC(c1ccc2ccccc2c1)c1ccc2cccnc2c1O (configuration not stated),.,-89,.,-66,.
CCC(=O)Nc1nnc(SCC(=O)Nc2cccc(Cl)c2)s1,.,.,.,.,.
N#Cc1cccc(NC(=O)c2cc(C3CCCCN3C(=O)c3ccc4c(c3)CCO4)on2)c1 (configuration not stated),.,.,.,.,.
O=C(NCCCN1CCOCC1)c1sc2cc(Cl)ccc2c1Cl,.,.,.,.,.
SMILES,PI5P4K alpha inh,Six1-Eya2 blk,Akt phos inh,CtBP-E1A inh,PI4K2A block
NC(=O)N/N=C/c1coc2ccc3ccccc3c2c1=O,.,.,.,.,.
Cn1cc(/C=N/NC(=O)c2cc3cc(Br)ccc3o2)c2ccccc21,.,.,.,.,.
CC1(C(=O)NS(=O)(=O)c2ccc(Br)cc2)CCN1C(=O)C/C=C/c1ccccc1 (configuration not stated),.,.,.,.,.
O=C(COc1ccc(=O)n(-c2ccccc2)n1)Nc1ccccc1,.,.,.,.,.
CC(N)c1csc(Nc2ccc(C(=O)NCCCO)cn2)n1 (configuration not stated),.,-68.7,.,-83.4,.
CCCCn1c(N)c(N(CCC(C)C)C(=O)c2oc3ccc(OCC)cc3c2C)c(=O)[nH]c1=O,.,.,.,.,.
O=C(c1cc(S(=O)(=O)N2CCOCC2)c(Cl)cc1Cl)N1CCCCC1CO (configuration not stated),.,.,.,.,.
COc1ccc(/C=N/NC(=O)c2ccncc2)cc1CN1CCOCC1,.,.,.,.,.
Cc1cc(N2CCCCCC2)nc(-c2ccccc2O)n1,.,.,-91%,.,.
Cc1ccc(NC(=O)Cn2c(=O)oc3ccccc32)cc1Cl,.,.,.,.,.
O=C(CN1CCCCC1)N1CCCc2c1c(=O)oc1ccc(OCc3ccccc3)cc21,.,.,-119%,.,.
COCCn1c(SCC(=O)N2CCCCC2)nc2ccccc2c1=O,/,.,.,.,-64.8
COC(=O)c1ccc(=O)c2nc3/c(=C/O)c(O)cc(=O)c3[nH]c12,-74,-89,.,-94,.
O=C(CSc1nnc(NC(=O)c2ccco2)s1)Nc1ccccc1Cl,.,.,.,.,.
COCc1[nH][nH]c(=O)c1C=Nc1ccc(OC(F)(F)F)cc1,.,.,.,/,.
COc1cc(OC)cc(C(=O)NCCCN2CCOCC2)c1,.,.,-120%,.,.
COc1ccc2nc(N3C(=O)C(O)=C(C(=O)c4ccco4)C3c3ccc(OC)c(OC)c3)sc2c1 (configuration not stated),.,.,.,.,.
Cc1ccc2c(c1)c1nnc(SCC(=O)N3CCCc4ccccc43)nc1n2CC(=O)O,.,-78,.,-88,.
Oc1ccc(-c2csc(Nc3ccccn3)n2)c(O)c1,.,.,.,/,.
CCOc1ccc2nc3cc(N=Nc4ccc(N)nc4N)ccc3c(N)c2c1,?,?,.,-76.1,.
O=C(NN=Cc1c(O)ccc2ccccc12)c1ccc2c(c1)OCO2,.,.,.,.,.
O=C1NC(=S)N/C1=C/c1cc([N+](=O)[O-])ccc1O,-61,.,.,.,.
Cc1ccc2c(=O)cc(C(=O)NCCc3ccc(S(N)(=O)=O)cc3)oc2c1,-78.5,.,.,.,.
Cc1ccccc1NC(=O)CN1C(=O)S/C(=C\c2ccc(-c3cc(C(=O)O)ccc3C)o2)C1=O,-79,.,.,.,.
CCCN(CC1CCCO1)C(=O)CCc1nnc(-c2cc(C)on2)o1 (configuration not stated),.,.,.,.,.
SMILES,PI5P4K alpha inh,Six1-Eya2 blk,Akt phos inh,CtBP-E1A inh,PI4K2A block
Cc1ccc(-c2nc3ccccc3n2C)o1,/,.,.,.,?
Cc1ccccc1NC(=O)CN1C(=O)N/C(=C\c2ccccc2OCc2ccc(C(=O)O)cc2)C1=O,?,?,.,.,-50.8
CCCC(=O)NC(c1ccc(Cl)cc1)c1ccc2cccnc2c1O (configuration not stated),.,-70,.,-77,.
CN1CCN(NC(=O)c2ccc(Cl)c([N+](=O)[O-])c2)CC1,.,.,-112%,.,.
COc1cccc(/C=N/Nc2ncnc(Cl)c2N)c1O,.,-88,.,-79,.
COc1cccc(/C=N/Nc2nc3ccccc3n3cnnc23)c1O,.,-87,.,-93,.
CC(C)(C)NC(=O)C(c1cc2ccccc2o1)n1c(=O)c(-c2ccco2)nc2ccccc21 (configuration not stated),-58,.,.,.,.
COc1ccccc1CNc1nc(=S)[nH]c2cc(OC)c(OC)cc12,.,-81,.,-85,.
CCCC(=O)NC(c1ccc(Cl)cc1Cl)c1ccc2cccnc2c1O (configuration not stated),.,?,.,-73,.
